From PubChem BioAssay (Tox21)
“And” between values parts separate entries of the source, which are not always exact repeats. Equal entries are not always repeated. Records with an inconclusive call do not appear. The source made the active and inactive calls. Unless noted, the call rests on the fitted dose curve; in most records, active means well fitted curve in the direction sought with a large enough effect in the repeat runs; inconclusive means weak or mixed curves; inactive means no such curve, though single readings can be large; an effect the other way counts as inactive or inconclusive.

Columns and labels:
[1] = target: Acetylcholinesterase (Homo sapiens) (UniProt P22303); assay: Acetylcholinesterase (AChE) small molecule antagonists: enzyme-based qHTS assay (AID 1347397; calls by dose curve; further: nearly all actives have a fitted effect of over 55% in size); settings: Potency: AChE enzyme activity inhibition; outcome: AChE enzyme activity inhibition
Summary of the method: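 Colorimetric DTNB read-out of thiocholine released from acetylthiocholine by recombinant human AChE (50 mU/mL as dispensed). Compounds were preincubated 30 min at RT before substrate/DTNB addition, with a 10 min RT reaction.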

[2] = target: Acetylcholinesterase (Homo sapiens) (UniProt P22303); assay: Acetylcholinesterase (AChE) small molecule antagonists: enzyme-based qHTS assay with human liver microsomes (AID 1347399; calls by dose curve; further: nearly all actives have a fitted effect of over 60% in size); settings: Potency: qHTS inhibition; outcome: qHTS inhibition
Summary of the method: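 Recombinant human AChE (50 mU/mL in the enzyme mix) and human liver microsomes (0.25 mg/mL final) were preincubated with compound and NADPH (0.25 mg/mL final) for 30 min at 37 C. Acetylthiocholine/DTNB was then added; thiocholine was read colorimetrically after 10 min at room temperature.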

[3] = target: Cytochrome P450 2C19 (Homo sapiens) (UniProt P33261); assay: Cytochrome P450 Family 2 Subfamily C Member 19 (CYP2C19) small molecule antagonists: luciferase reporter qHTS assay (AID 1671197); further: nearly all actives have a fitted effect of over 65% in size; further: potency means the concentration at half of the fitted maximal effect; on activity change, negative = inhibition: series mostly up to about 120 µM
Summary of the method: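 CYP2C19 P450-Glo, 1536-well qHTS. Cpd + enzyme/proluciferin substrate 10 min RT; + NADPH regen, 37C 1 h; stop with luciferin detection reagent, 20 min RT, luminescence (RLU). Pos ctrl ketoconazole.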

[4] = target: Cytochrome P450 2C9 (Homo sapiens) (UniProt P11712); assay: Cytochrome P450 Family 2 Subfamily C Member 9 (CYP2C9) small molecule antagonists: luciferase reporter qHTS assay (AID 1671198); further: nearly all actives have a fitted effect of over 50% in size; further: potency means the concentration at half of the fitted maximal effect; on activity change, negative = inhibition: series mostly up to about 120 µM
Summary of the method: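 P450-Glo proluciferin substrate with CYP2C9 enzyme; 10 min RT preincubation, then NADPH regeneration 1 h at 37C; luciferin detection reagent 20 min RT, luminescence in relative luminescence units.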

[5] = target: Cytochrome P450 1A2 (Homo sapiens) (UniProt P05177); assay: Cytochrome P450 Family 1 Subfamily A Member 2 (CYP1A2) small molecule antagonists: luciferase reporter qHTS assay (AID 1671199); further: nearly all actives have a fitted effect of over 50% in size; further: potency means the concentration at half of the fitted maximal effect; on activity change, negative = inhibition: series mostly up to about 120 µM
Summary of the method: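 Room-temperature CYP1A2 reaction with proluciferin substrate: compounds added from DMSO, 10 min preincubation, NADPH regeneration for 1 h. Luciferin detection reagent then added; luminescence recorded as RLU.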

[6] = target: Voltage-gated inwardly rectifying potassium channel KCNH2 (Homo sapiens) (UniProt Q12809); assay: Human Ether-a-go-go-Related Gene (hERG) channel small molecule antagonists: fluorescence cell-based qHTS assay (AID 1671200); further: nearly all actives have a fitted effect of over 50% in size; further: potency means the concentration at half of the fitted maximal effect;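 on activity change, negative = inhibition: hERG-expressing U2OS cells given a thallium stimulus after FluxOR II dye loading; series mostly up to about 77 µM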
Summary of the method: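 Channel function was assessed by thallium flux. Cells seeded the previous day and kept at 37 C took up FluxOR II dye over 1 h in the dark at room temperature, then sat another 10 min before stimulation.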

[7] = target: Cytochrome P450 3A4 (Homo sapiens) (UniProt P08684); assay: Cytochrome P450 Family 3 Subfamily A Member 4 (CYP3A4) small molecule antagonists: luciferase reporter qHTS assay (AID 1671201); further: nearly all actives have a fitted effect of over 50% in size; further: potency means the concentration at half of the fitted maximal effect; on activity change, negative = inhibition: series mostly up to about 120 µM
Summary of the method: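 Compounds in DMSO were pin-transferred onto CYP3A4 enzyme-substrate mix and held 10 min at room temperature. NADPH regenerating solution started the reaction for 1 h; luciferin detection reagent stopped it, and luminescence was read after 20 min.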

[8] = target: Acetylcholinesterase (Homo sapiens) (UniProt P22303); assay: Acetylcholinesterase (AChE) small molecule antagonists: colormetric cell-based qHTS assay (AID 1347395; calls by dose curve; further: nearly all actives have a fitted effect of over 30% in size; further: potency means the concentration at half of the fitted maximal effect)
Summary of the method: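 Colorimetric read-out: DTNB detects thiocholine released when cellular AChE in SH-SY5Y cells hydrolyses acetylthiocholine. Cells attached overnight, received compound for 30 min at 37 C, then substrate mix for 90 min at 37 C.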

[9] = target: Acetylcholinesterase (Homo sapiens) (UniProt P22303); assay: Acetylcholinesterase (AChE) small molecule antagonists: fluorescence cell-based qHTS assay (AID 1347398; calls by dose curve; further: nearly all actives have a fitted effect of over 50% in size); settings: Potency: AChE activity; outcome: AChE activity
Summary of the method: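 SH-SY5Y, 2,000 cells/well, attached overnight; cmpd 30 min 37 C; acetylthiocholine/Thiolite Green cocktail 40 min RT; fluorescence Ex/Em 490/520 nm.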

[10] = target: Cytochrome P450 2D6 (Homo sapiens) (UniProt P10635); assay: Cytochrome P450 Family 2 Subfamily D Member 6 (CYP2D6) small molecule antagonists: luciferase reporter qHTS assay (AID 1671196); further: nearly all actives have a fitted effect of over 50% in size; further: potency means the concentration at half of the fitted maximal effect; on activity change, negative = inhibition: series mostly up to about 120 µM
Summary of the method: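 Room-temperature luminescent CYP2D6 activity assay: compound preincubated 10 min with enzyme–substrate mix, NADPH-initiated reaction 1 h, detection reagent 20 min before reading.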
On the % scale 0 is the no-effect control and ±100 the full control effect.

Sequence of Cytochrome P450 3A4 (Homo sapiens) (P08684 whole entry, looked up): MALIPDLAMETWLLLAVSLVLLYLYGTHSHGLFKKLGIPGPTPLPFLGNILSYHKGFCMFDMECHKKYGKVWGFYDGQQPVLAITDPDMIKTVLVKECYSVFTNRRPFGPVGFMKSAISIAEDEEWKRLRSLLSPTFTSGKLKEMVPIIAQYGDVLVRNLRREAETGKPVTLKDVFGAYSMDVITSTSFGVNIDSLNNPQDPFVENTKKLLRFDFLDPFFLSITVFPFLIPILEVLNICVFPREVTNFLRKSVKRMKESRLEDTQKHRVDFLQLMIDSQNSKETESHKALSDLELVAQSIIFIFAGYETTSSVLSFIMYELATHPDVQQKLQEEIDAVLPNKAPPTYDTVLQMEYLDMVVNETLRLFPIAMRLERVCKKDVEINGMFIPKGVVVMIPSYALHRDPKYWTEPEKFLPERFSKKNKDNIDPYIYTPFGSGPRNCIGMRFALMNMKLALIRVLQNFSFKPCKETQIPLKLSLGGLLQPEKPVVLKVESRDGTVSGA
Sequence of Cytochrome P450 2C19 (Homo sapiens) (P33261 whole entry, looked up): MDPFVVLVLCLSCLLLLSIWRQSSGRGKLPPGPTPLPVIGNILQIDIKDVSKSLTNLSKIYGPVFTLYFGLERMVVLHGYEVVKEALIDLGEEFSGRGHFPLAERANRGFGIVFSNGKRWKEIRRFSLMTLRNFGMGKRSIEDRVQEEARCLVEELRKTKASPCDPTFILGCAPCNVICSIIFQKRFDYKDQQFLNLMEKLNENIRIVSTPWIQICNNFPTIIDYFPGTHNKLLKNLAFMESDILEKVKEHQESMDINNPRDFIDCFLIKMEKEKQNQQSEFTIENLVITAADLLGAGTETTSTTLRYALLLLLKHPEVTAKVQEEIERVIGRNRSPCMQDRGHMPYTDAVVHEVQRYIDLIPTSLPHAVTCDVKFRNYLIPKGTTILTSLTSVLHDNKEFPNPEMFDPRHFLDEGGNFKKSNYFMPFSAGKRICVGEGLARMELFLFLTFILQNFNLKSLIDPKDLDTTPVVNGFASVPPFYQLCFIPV
Sequence of Acetylcholinesterase (Homo sapiens) (P22303 whole entry, looked up): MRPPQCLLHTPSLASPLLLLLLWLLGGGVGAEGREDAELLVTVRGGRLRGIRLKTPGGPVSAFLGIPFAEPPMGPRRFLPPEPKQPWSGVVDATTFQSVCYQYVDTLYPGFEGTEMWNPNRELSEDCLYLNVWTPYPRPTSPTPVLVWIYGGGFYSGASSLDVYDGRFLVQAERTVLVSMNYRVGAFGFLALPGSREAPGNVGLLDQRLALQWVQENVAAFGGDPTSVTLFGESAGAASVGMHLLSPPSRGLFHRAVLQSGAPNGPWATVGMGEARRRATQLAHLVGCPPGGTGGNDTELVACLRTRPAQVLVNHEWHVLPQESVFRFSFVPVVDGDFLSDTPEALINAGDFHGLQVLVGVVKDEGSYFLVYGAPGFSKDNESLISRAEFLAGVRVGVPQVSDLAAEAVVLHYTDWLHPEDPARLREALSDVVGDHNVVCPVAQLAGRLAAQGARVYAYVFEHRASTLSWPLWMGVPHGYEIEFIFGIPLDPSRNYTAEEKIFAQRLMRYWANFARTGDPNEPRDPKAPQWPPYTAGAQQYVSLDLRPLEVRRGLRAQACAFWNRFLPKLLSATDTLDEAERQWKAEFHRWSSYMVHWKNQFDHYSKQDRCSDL
Sequence of Cytochrome P450 2C9 (Homo sapiens) (P11712 whole entry, looked up): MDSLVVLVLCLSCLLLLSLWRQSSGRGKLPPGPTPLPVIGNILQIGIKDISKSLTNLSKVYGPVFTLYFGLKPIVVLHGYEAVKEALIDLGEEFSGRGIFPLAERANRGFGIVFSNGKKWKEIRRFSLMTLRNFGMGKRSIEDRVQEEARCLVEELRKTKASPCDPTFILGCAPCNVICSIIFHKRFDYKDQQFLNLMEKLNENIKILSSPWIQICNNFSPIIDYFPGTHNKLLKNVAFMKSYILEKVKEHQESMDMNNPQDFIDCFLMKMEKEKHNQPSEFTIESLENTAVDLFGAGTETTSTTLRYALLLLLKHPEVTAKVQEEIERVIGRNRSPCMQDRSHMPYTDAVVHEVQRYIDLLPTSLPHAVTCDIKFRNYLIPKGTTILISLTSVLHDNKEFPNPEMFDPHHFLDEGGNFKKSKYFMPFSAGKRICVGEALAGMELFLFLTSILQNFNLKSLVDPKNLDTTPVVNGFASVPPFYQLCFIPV
Sequence of Cytochrome P450 1A2 (Homo sapiens) (P05177 whole entry, looked up): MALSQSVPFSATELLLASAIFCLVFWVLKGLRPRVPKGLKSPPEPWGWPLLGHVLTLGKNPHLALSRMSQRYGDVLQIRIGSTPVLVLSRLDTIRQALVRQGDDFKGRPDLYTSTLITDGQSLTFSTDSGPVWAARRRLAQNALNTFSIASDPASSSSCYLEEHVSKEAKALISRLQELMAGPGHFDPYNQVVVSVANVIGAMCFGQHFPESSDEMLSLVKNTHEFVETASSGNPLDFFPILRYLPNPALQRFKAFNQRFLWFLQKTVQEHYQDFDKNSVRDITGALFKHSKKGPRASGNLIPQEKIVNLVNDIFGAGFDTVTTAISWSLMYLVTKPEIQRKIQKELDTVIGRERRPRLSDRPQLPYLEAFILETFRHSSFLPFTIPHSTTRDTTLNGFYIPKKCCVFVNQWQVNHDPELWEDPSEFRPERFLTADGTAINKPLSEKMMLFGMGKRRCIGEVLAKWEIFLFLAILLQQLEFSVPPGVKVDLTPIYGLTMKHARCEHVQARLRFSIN
Sequence of Cytochrome P450 2D6 (Homo sapiens) (P10635 whole entry, looked up): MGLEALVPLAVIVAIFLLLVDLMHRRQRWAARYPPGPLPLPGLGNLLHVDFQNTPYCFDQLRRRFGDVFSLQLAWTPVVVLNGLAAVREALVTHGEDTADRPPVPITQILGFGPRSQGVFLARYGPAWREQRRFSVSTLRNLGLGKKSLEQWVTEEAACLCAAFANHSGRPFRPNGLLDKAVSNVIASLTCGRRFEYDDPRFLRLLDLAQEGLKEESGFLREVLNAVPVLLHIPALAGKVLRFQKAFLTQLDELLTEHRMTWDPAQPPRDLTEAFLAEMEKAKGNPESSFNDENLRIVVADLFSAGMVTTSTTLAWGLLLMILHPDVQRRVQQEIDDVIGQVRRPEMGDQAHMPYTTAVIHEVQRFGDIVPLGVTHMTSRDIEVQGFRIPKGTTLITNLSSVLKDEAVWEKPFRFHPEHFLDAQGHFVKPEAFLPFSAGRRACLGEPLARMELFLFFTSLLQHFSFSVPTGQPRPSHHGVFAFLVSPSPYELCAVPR
Sequence of Voltage-gated inwardly rectifying potassium channel KCNH2 (Homo sapiens) (Q12809 whole entry, looked up): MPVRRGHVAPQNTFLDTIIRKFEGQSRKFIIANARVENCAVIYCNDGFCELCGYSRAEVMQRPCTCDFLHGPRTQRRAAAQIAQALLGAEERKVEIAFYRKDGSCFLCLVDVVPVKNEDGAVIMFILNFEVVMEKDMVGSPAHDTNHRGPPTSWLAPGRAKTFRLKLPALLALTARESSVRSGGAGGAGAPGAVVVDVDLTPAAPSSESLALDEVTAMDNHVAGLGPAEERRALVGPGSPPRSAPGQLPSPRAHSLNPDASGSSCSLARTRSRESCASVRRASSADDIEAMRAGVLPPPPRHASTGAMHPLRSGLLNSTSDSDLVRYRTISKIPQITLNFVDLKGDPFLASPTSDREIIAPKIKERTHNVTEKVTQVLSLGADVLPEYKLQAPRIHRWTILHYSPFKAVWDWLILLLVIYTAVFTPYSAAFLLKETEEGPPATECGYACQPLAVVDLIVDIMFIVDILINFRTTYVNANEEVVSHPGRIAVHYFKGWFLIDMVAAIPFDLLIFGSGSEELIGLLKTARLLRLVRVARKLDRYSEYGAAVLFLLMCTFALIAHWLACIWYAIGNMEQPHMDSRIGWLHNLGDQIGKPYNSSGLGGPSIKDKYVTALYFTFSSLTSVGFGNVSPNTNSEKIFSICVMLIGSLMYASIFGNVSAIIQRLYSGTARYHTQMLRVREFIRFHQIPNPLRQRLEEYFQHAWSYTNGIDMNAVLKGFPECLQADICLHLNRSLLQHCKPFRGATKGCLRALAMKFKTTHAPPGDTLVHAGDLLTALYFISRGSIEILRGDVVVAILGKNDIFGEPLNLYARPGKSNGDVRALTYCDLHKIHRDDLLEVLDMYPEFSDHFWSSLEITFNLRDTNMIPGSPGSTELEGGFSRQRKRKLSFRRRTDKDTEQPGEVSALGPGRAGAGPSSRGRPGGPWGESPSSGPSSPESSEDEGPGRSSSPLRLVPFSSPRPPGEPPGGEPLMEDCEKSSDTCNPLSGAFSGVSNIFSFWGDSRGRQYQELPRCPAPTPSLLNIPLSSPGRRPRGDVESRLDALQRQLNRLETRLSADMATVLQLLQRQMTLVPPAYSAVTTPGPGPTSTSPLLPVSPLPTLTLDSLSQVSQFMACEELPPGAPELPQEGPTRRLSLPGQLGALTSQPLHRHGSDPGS

CC(C)(C)c1cc(O)ccc1O
active: Potency [3] 39.9 µM and 56.4 µM | Potency [4] 31.7 µM | Potency [5] 39.9 µM
inactive: Potency [1] | Potency [2] | Potency [6] | Potency [7]

CCOC(=O)C(Cl)Cc1cc(-n2nc(C)n(C(F)F)c2=O)c(F)cc1Cl (stereo not drawn)
active: Potency [3] 5.64 µM | Potency [4] 7.1 µM | Potency [5] 28.3 µM | Potency [6] 24.5 µM | Potency [7] 35.6 µM
inactive: Potency [1] | Potency [2]

COc1ccc(CN2CCNCC2)c(OC)c1OC
inactive: Potency [8] | Potency [9] | Potency [6]

CC[C@@H](CO)NC(=O)[C@@H]1C=C2c3cccc4[nH]cc(c34)C[C@H]2N(C)C1
active: Potency [8] 17.4 µM
inactive: Potency [2] | Potency [6] | Potency [7]

C=C(C)[C@H]1CN[C@H](C(=O)O)[C@H]1CC(=O)O
inactive: Potency [1] | Potency [9] | Potency [2] | Potency [3] | Potency [4] | Potency [5] | Potency [6] | Potency [7]

C=CCN1CC[C@]23CCCC[C@H]2[C@H]1Cc1ccc(O)cc13
inactive: Potency [4] | Potency [5] | Potency [6]

CCCCCCCCSC(=O)Oc1cc(Cl)nnc1-c1ccccc1
inactive: Potency [8] | Potency [9] | Potency [10] | Potency [6] | Potency [7]
active: Potency [4] 35.6 µM

CCNP(=S)(OC)O/C(C)=C/C(=O)OC(C)C (stereo not drawn)
inactive: Potency [9] | Potency [2]
active: Potency [10] 31.7 µM | Potency [3] 0.0894 µM | Potency [4] 0.633 µM | Potency [5] 2.52 µM | Potency [7] 1.26 µM

CCC(CC)(CNC(=O)CCCO)c1cccc(OC)c1
inactive: Potency [8] | Potency [9] | Potency [5] | Potency [6]
active: Potency [3] 7.76 µM

C[C@@H](N)[C@@H](O)c1ccccc1
inactive: Potency [4] | Potency [5] | Potency [6] | Potency [7]
active: Potency [3] 21.9 µM

Cc1ccc(S(=O)(=O)N[C@@H](CCCCN)C(=O)CCl)cc1
inactive: Potency [8] | Potency [2] | Potency [4] | Potency [5] | Potency [6]
active: Potency [10] 17.4 µM | Potency [3] 38.9 µM

CC(=NC#N)N(C)Cc1ccc(Cl)nc1
inactive: Potency [1] | Potency [5] | Potency [6] | Potency [7]

CCCC(C)C1(CC)C(=O)N=C(S)NC1=O (stereo not drawn)
inactive: Potency [6]

O=C(O)C(F)(F)C(F)(F)C(F)(F)C(F)(F)C(F)(F)C(F)(F)F
active: Potency [4] 6.33 µM
inactive: Potency [1] | Potency [9] | Potency [10] | Potency [3] | Potency [6] | Potency [7]

BrCc1ccc(Br)cc1
inactive: Potency [2] | Potency [6] | Potency [7]
active: Potency [8] 71 µM

[P]#[In]
inactive: Potency [1] | Potency [9] | Potency [2] | Potency [10] | Potency [4] | Potency [5] | Potency [6] | Potency [7]

CCCN1CCC[C@@H]2Cc3[nH]ncc3C[C@H]21
inactive: Potency [2] | Potency [4] | Potency [5] | Potency [6] | Potency [7]
active: Potency [8] 27.5 µM | Potency [10] 30.9 µM

CCc1cc(OC)c(C[C@H](C)N)cc1OC
active: Potency [5] 20.9 µM
inactive: Potency [3] | Potency [4] | Potency [6]

O=C(O)c1c(Cl)ccc2cc(Cl)cnc12
inactive: Potency [8] | Potency [9] | Potency [6] | Potency [7]
active: Potency [4] 79.6 µM

COc1ccc2c(C(=O)c3ccc(Cl)cc3)c(C)n(CC(=O)O)c2c1
active: Potency [4] 15.5 µM
inactive: Potency [1] | Potency [2] | Potency [10] | Potency [5] | Potency [6] | Potency [7]

C#CCOC(=O)/C=C(C)/C=C/CC(C)CCCC(C)C (stereo not drawn)
inactive: Potency [8] | Potency [9] | Potency [10] | Potency [7]
active: Potency [3] 79.6 µM | Potency [4] 31.7 µM | Potency [5] 28.3 µM

CN1C(=O)COc2c(C(=O)NC3CN4CCC3CC4)cc(Cl)cc21 (stereo not drawn)
inactive: Potency [2] | Potency [10] | Potency [4] | Potency [5] | Potency [6] | Potency [7]
active: Potency [8] 38.9 µM

CCC(=O)OC1(c2ccccc2)CCN(C)CC1
inactive: Potency [3] | Potency [4] | Potency [5] | Potency [6] | Potency [7]
active: Potency [10] 37.5 µM

Cn1c(N)nc2c3cccnc3ccc21
active: Potency [10] 12 µM | Potency [5] 16.9 µM
inactive: Potency [1] | Potency [3] | Potency [4] | Potency [6] | Potency [7]

Oc1ccc2c3c1O[C@H]1[C@@H](O)C=C[C@H]4[C@@H](C2)NCC[C@@]341
inactive: Potency [4] | Potency [5] | Potency [6] | Potency [7]

Brc1c(Br)c(Br)c(Br)c(Br)c1Br
inactive: activity, negative = inhibition [8] -5.69% [at 10.5 µM] | activity change, negative = inhibition [2] -0.832% [at 10.5 µM] | activity change, negative = inhibition [10] -1.47% [at 10.5 µM] | activity change, negative = inhibition [3] -0.615% [at 10.5 µM] | activity change, negative = inhibition [4] 0.0091% [at 10.5 µM] | activity change, negative = inhibition [6] 19.9% [at 6.97 µM] | activity change, negative = inhibition [7] 2.63% [at 10.5 µM]

CCC1(c2cccc(O)c2)CCCCN(C)C1 (stereo not drawn)
active: Potency [10] 15.5 µM
inactive: Potency [3] | Potency [5] | Potency [6] | Potency [7]

C[N+]1(C)CCCCC1
inactive: Potency [10] | Potency [3] | Potency [6] | Potency [7]

N#CC(Br)(Br)C(N)=O
inactive: Potency [5] | Potency [6] | Potency [7]
active: Potency [10] 71 µM

CCCN1CCC[C@@H]2Cc3nc(N)ncc3C[C@H]21
inactive: Potency [3] | Potency [5] | Potency [6] | Potency [7]

CN(C)C1CCCCC1
inactive: Potency [8] | Potency [2] | Potency [3] | Potency [4] | Potency [6] | Potency [7]

O=[N+]([O-])c1cccc(CCl)c1
inactive: Potency [6]

ClC(Cl)(Cl)Cl
inactive: Potency [8] | Potency [9] | Potency [10] | Potency [3] | Potency [4] | Potency [6] | Potency [7]
